Bioassay records deposited in PubChem by several laboratories.
ABHD5 PLIN5 PPI: ABHD5-PLIN5 protein interaction inhibition; Q00G26+Q8WTS1; Split G. princeps luciferase complementation, luminescence, 4 h; inhibition, % at 4 µM; 0.78% of 360,000 active;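 active = inhibition above the mean inhibition across every tested compound plus 3 SD, cut at about 22% in these data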
Target sequence (Q00G26 whole entry, looked up): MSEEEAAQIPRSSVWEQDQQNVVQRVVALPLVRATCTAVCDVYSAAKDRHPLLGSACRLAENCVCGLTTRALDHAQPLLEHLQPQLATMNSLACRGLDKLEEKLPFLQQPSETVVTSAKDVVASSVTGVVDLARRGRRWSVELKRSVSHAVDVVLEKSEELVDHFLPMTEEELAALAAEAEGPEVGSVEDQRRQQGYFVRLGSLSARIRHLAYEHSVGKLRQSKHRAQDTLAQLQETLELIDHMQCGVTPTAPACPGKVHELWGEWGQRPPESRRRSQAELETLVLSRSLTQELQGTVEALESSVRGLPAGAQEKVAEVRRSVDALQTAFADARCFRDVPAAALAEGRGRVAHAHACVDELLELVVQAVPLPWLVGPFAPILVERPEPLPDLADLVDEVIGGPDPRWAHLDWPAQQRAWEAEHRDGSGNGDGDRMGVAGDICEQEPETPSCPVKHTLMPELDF
Target sequence (Q8WTS1 whole entry, looked up): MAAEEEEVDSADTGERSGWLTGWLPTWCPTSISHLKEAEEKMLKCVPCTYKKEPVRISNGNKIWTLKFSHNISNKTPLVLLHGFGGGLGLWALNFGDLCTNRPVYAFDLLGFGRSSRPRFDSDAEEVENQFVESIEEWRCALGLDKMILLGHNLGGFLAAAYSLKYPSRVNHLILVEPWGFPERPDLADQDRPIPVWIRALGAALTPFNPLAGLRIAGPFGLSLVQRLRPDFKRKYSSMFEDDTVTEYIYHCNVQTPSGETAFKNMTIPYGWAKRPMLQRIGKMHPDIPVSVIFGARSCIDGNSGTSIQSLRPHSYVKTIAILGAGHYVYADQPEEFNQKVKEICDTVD
Mdm2 MdmX PPI: disrupts the human Mdm2-MdmX interaction. 3% of 330,000 active. inhibition, % at 8 µM. AID 485346. O15151+Q00987. SaOS-2 split-luciferase Mdm2/MdmX complementation, luminescence;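 active = inhibition of at least 50% at 8 µM in the primary screen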
Peg3 promoter: reduces Peg3 promoter-driven luciferase expression in HeLa; HeLa PEG-Prom luciferase reporter, luminescence, overnight; inhibition, % at 20 µM; 1.7% of 360,000 active; AID 588405;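 active = inhibition of at least 50% at 20 µM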
CF NFkB block: cystic fibrosis NF-kB activation inhibition; KKLEB NF-kB-GFP reporter, PAF-induced, GFP fluorescence overnight; inhibition, % at 5 µM; 0.86% of 360,000 active;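 active = at least 50% inhibition at 5 µM, scaled per plate between neutral and stimulator controls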;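 note: PAF is a Pseudomonas aeruginosa culture filtrate used as stimulus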
KKLEB tox: reduces viability of KKLEB cystic fibrosis airway cells | 0.36% of 360,000 active | AID 602141 | activity change (cytotoxicity), % at 5 µM | KKLEB CF airway cells viability, ATPlite luminescence, overnight; stronger effect = lower value; cells stimulated with P. aeruginosa culture filtrate;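 active = corrected activity change at or below -50% at 5 µM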
HIF-2a inh: HIF-2a inhibition; 786-0 RCC cells HIF-2a reporter, luciferase luminescence, overnight; inhibition, % at 18.8 µM; 0.72% of 360,000 active; AID 624352;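 active = inhibition of the luminescence signal of 40% or more relative to plate controls, in a single-dose primary screen at 18.75 µM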
Mdm2 MdmX conf: human Mdm2/MdmX binding inhibition, confirmed | shares compounds with Mdm2 MdmX PPI | luminescent assay | inhibition, % at 8 µM | 55% of 10,000 active | AID 489028; in the data active = inhibition above about 40%
FLuc counter: counter-screen for Mdm2/MdmX inhibitors: full-length luciferase. inhibition, % at 8 µM. shares compounds with Mdm2 MdmX PPI. 77% of 6,200 active. SaOS-2 full-length luciferase counterscreen, luminescence. AID 504607;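 active = mean inhibition at 8 µM reaching about 37%, which flags the compound as non-specific, limit read from the data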;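 note: p53-null SaOS-2 cells with luciferase driven by a doxycycline-inducible promoter; compound on cells about two nights before reading with doxycycline added after day one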
Numbers stand for hits; 0 = inactive; - = not tested or not shown. In the library only some 4.6% were active in any assay of this set; here they are far more common.

SMILES	ABHD5 PLIN5 PPI	Mdm2 MdmX PPI	Peg3 promoter	CF NFkB block	KKLEB tox	HIF-2a inh	Mdm2 MdmX conf	FLuc counter
CCCSCCCNC(=O)Cn1c(=O)c2cccn2c2ccccc21	0	0	0	0	0	0	-	-
Cc1ccc(NC(=O)Cc2ccc(-c3ccccc3)cc2)nc1	0	75	0	0	0	0	45	80
O=C1/C(=C/c2cccs2)CCC/C1=C\c1cccs1	0	0	0	0	0	0	-	-
Cn1c2ccccc2c(=O)c2c(=O)n(-c3ccccc3)c(-c3ccc(C(C)(C)C)cc3)nc21	0	88.8	0	0	0	0	78.6	54.6
CCN1/C(=C/c2ccc3cc(C)ccc3[n+]2CC)Sc2ccc3sccc3c21	0	101	111	0	0	0	87	0
COc1ccc(NS(=O)(=O)c2cc(NC(=O)c3ccccc3)ccc2N2CCOCC2)cc1	0	60	0	0	0	0	0	-
CN1C/C(=C/c2ccncc2)C(=O)/C(=C/c2ccncc2)C1	0	0	0	0	0	0	-	-
COC(=O)C1=C(C(=O)OC)[C@@H]2N(C)c3ccccc3[C@@]23C[C@@H](C(=O)OC)N(C(=O)c2ccc(Br)cc2)C3=N1	0	68	82	0	0	0	0	-
C[n+]1ccccc1/C=C1\Sc2ccccc2N1CCO	0	0	0	0	0	0	-	-
Brc1nc(-c2ccccc2)nc(-c2ccccc2)c1Br	0	79	0	0	0	0	0	-
CC(C)[C@H](CO)N(Cc1cccc(F)c1)c1nc(Nc2cccc(Cl)c2)c2ncn(C(C)C)c2n1	0	54.9	0	0	0	0	0	-
C=C[C@H](CC(C)C)N(Cc1ccccc1)S(=O)(=O)N(Cc1ccccc1)[C@@H](C=C)CC(C)C	0	83.5	0	0	0	0	0	-
N=c1n(CCO)c2ccccc2n1CCOc1ccc(Cl)cc1Cl	0	97	103	0	0	0	42	0
O=C(NCc1ccccn1)Nc1ccccc1C(F)(F)F	0	0	0	0	0	0	-	-
C[C@H](CO)N1C[C@H](C)[C@@H](CN(C)C(=O)Nc2ccc3c(c2)OCO3)Oc2ccc(NC(=O)CCC(F)(F)F)cc2C1=O	0	0	0	0	0	0	-	-
O=C(c1cc(COc2ccc3c(c2)CCCC3)on1)N1CCCC1	0	0	0	0	0	0	-	-
CC1(C)c2ssc(=S)c2-c2ccccc2N1C(=O)CSC1=NCCS1	0	52	0	0	0	0	0	-
CCn1c(CC(=O)Nc2ccc(OC)cc2)nnc1SCC(=O)N1CCOCC1	0	0	0	0	0	0	-	-
CCCNC(=O)C1(C)CCN1C(=O)Cc1ccc(C(C)C)cc1 (configuration not stated)	0	-	0	0	0	0	-	-
Cc1ccc(C2C(C#N)=C(N)Oc3cc(N)ccc32)cc1 (configuration not stated)	0	0	0	0	0	0	-	-
Cc1ccc(OCc2nc3ccccc3n2C(C(=O)Nc2c(C)cccc2C)C2CC2)cc1 (configuration not stated)	0	-	-	-	-	0	-	-
COc1cc2c(cc1OC)C(C)N(C(=O)c1cc(C)on1)CC2 (configuration not stated)	0	61	0	0	0	0	68	82
Cc1ccc(/C=C/C(=O)c2c(C)nc3ccccn23)cc1	0	0	0	0	0	0	-	-
CCN(Cc1ccccc1)S(=O)(=O)c1ccc(C(=O)N(CCCN(C)C)c2nc3cc(OC)ccc3s2)cc1	0	50.4	0	0	0	0	0	-
Clc1cc(Br)ccc1OCCCNCc1ccccc1	22	55	56	0	0	0	0	-
SMILES	ABHD5 PLIN5 PPI	Mdm2 MdmX PPI	Peg3 promoter	CF NFkB block	KKLEB tox	HIF-2a inh	Mdm2 MdmX conf	FLuc counter
O=S(=O)(c1cccc2cccnc12)N1CCCCC1	0	0	0	0	0	0	-	-
Cc1nn(C(C)C(=O)NCCN2CCCC2)c(=O)c2c1sc1ccccc12 (configuration not stated)	0	0	0	0	0	0	-	-
COc1ccc(C(=O)/C=C/c2ccc(OC)cc2OC)c(O)c1	0	0	0	0	0	0	-	-
Cc1ccccc1NC(=S)NCc1ccc2[nH]c3c(c2c1)CCCC3	0	65	0	0	0	0	0	-
C/C(=N\NC(=O)c1cc(-c2cccnc2)nc2ccccc12)c1ccccc1O	0	63	0	0	0	0	51	39
COc1ccccc1-c1noc(CCCC(=O)N2CCOCC2)n1	0	0	0	0	0	0	-	-
CC1(C)CC(=O)c2sc(NC(=O)c3ccccc3)nc2C1	-	0	-	-	-	-	-	-
CSc1nnc2c3ccccc3n(CCc3ccccc3)c2n1	0	81.6	0	0	0	0	90.4	42.2
O=C(Nc1ccccc1Cc1ccccc1)c1ccccc1NS(=O)(=O)c1ccc(Cl)s1	0	93.2	0	62.9	0	0	91.8	0
COc1ccc(C(=O)Nc2nnc(Cc3ccccc3)s2)c(OC)c1	0	0	0	0	0	0	-	-
COc1ccccc1Nc1nc(N(C)c2ccccc2)nc(N)c1[N+](=O)[O-]	0	0	0	0	0	0	-	-
CN1c2ccccc2SC2C(c3ccccc3)=NOC21 (configuration not stated)	0	-	0	0	0	0	-	-
COc1ccc(N=C2NN=C(c3c(C)[nH]c4ccccc34)CS2)cc1	0	54	0	0	0	0	0	-
O=C(Nc1nc(-c2ccc(S(=O)(=O)N3CCOCC3)cc2)cs1)c1ccccc1	0	0	0	0	0	0	-	-
CCOC(=O)c1c(-c2ccccc2)oc2cc(CN(C)C)c(O)c(CN(C)C)c12	0	54.0	67.8	0	0	0	62.3	48.1
O=C(NC1CC1)c1c(O)c2ccccc2[nH]c1=O	0	59	0	0	0	0	0	-
CCOc1cc(C2C(C#N)=C(N)OC(C)=C2C(C)=O)c(Br)c(Br)c1OC(C)C (configuration not stated)	0	64	0	0	0	0	47	49
CCc1ccc(C=C2SC(=S)N(CCCC(=O)Nc3ccc(C(=O)O)cc3)C2=O)cc1	0	-	0	0	0	50.9	-	-
CCN(CC)C(=O)[C@H]1C[C@H](CC(=O)NC/C=C(\C)CCC=C(C)C)C(=O)N2CCc3c([nH]c4cc(CCC(=O)N(C)C)ccc34)[C@]12C	0	67.6	0	0	0	0	0	-
